Bioassay records as filed in PubChem.
The list is not random: actives were taken first. Their share in the collection is about 11%.
Tau fluor counter = Counterscreen qHTS for Inhibitors of Tau Fibril Formation, Fluorescence Polarization. Potency, µM (doses to about 57.7 µM), inactives show at the highest dose activity change, negative = decrease. AID 1463, 2008. 280,000 tested, 0.93% active. tau K18 P301L Alexa594 fluorescence, heparin fibrillization; further: potency means the concentration at half of the fitted maximal effect; nearly all actives have a fitted effect of over 55% in size
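Human tau K18 P301L (15 uM unlabeled, 0.24 uM Alexa 594-labeled) in 100 mM sodium acetate pH 7 with 20 uM heparin, 6 hr at 37 C. ThT 30 uM added, 1 hr ambient; Alexa 594 FP and total fluorescence read at 555/632 nm.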
Tau fibril ThT = qHTS for Inhibitors of Tau Fibril Formation, Thioflavin T Binding. Microtubule-associated protein tau (Homo sapiens), P10636. recombinant tau K18 P301L (four-repeat tau fragment), heparin-induced fibrillization, ThT fluorescence. Potency, µM (doses to about 57.4 µM), without a hit: at the highest dose activity, negative = inhibition, actives largely listed as inhibitors. 270,000 tested, 2.1% active. AID 1460, 2008; further: potency means the concentration at half of the fitted maximal effect; nearly all actives have a fitted effect of over 55% in size
Target sequence (P10636 561-689 P618L limits assumed): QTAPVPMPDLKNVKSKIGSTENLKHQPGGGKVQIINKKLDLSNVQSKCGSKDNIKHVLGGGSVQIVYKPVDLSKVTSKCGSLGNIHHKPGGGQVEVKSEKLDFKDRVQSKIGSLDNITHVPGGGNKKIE
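Heparin-induced fibrillization of the P301L-mutant K18 repeat-domain fragment of human tau was followed by ThT binding in quantitative high-throughput format.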
G9a inh = qHTS Assay for Inhibitors of Histone Lysine Methyltransferase G9a; Histone-lysine N-methyltransferase EHMT2 (Homo sapiens), Q96KQ7; G9a H3K9 monomethylation, AlphaScreen, 2 h; Potency, µM (top dose mostly 102 µM), for inactives: top-dose activity, negative = inhibition, usual class: inhibitors; 350,000 tested, 8.8% active; further: potency means the concentration at half of the fitted maximal effect; nearly all actives have a fitted effect of over 75% in size
Target sequence (Q96KQ7 913-1193 limits assumed): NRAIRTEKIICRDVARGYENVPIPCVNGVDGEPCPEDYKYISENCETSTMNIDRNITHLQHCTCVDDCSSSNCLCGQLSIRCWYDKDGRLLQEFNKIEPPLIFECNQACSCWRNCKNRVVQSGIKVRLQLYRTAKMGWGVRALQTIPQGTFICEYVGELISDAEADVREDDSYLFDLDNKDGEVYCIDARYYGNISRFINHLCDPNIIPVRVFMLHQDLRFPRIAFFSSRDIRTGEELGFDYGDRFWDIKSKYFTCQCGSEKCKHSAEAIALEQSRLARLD
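Chemiluminescent proximity detection of H3K9 monomethylation, read after 10 min bead incubation in the dark. Reaction: 20 nM G9a, 500 nM biotin-H3K9 peptide, 20 uM SAM cofactor, 2 h, room temperature, following 15 min enzyme-compound preincubation.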
Tau FP inhib = qHTS for Inhibitors of Tau Fibril Formation, Fluorescence Polarization. K18 P301L tau heparin fibrillization, Alexa594 FP, 6 h. Potency, µM (top dose mostly 57.7 µM), without a hit: top-dose activity, negative = inhibition, most hits filed as inhibitors. 280,000 tested, 0.39% active; further: potency means the concentration at half of the fitted maximal effect; nearly all actives have a fitted effect of over 55% in size
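Compound effects on tau fibrillization are measured by Alexa 594 fluorescence polarization (ex 555, em 632 nm). K18 P301L tau is used at 15 uM with 0.24 uM labeled tracer, and 20 uM heparin induces aggregation over 6 hr at 37 C.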
Sfp inh = qHTS Assay for Inhibitors of Bacillus subtilis Sfp phosphopantetheinyl transferase (PPTase). Potency, µM, for the others: largest response in the series, negative = inhibition, most hits filed as inhibitors. AID 1490, 2009. 310,000 tested, 3.5% active. Biochemical Sfp PPTase activity, qHTS. 4'-phosphopantetheinyl transferase ffp (Bacillus subtilis), Q9F4F7;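 further: the enzyme is Sfp with the accession as filed and its product quenches rhodamine fluorescence; potency means the concentration at half of the fitted maximal effect; 0% = enzyme reaction without inhibitor and -100% = no enzyme wells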
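Buffer: 50 mM Hepes-Na pH 7.6, 10 mM MgCl2, 0.01% Nonidet P-40, 0.01% BSA. Enzyme 15 nM, pre-exposed to compound 15 min; substrates then added and fluorescence change tracked over 30 min.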
Coupling enz = qHTS Assay for Inhibitors of Fructose-1,6-bisphosphate Aldolase from Giardia Lamblia: Coupling assay counterscreen | coupling enzyme system counterscreen, AmpLite Red fluorescence | activity change, negative = inhibition, % at 58.2 µM, hits read low | 290,000 tested, 0.67% active; in the data active means activity change below about -30%
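Final compound at 57.5 uM, incubated 10 min at RT with coupling enzyme reagent (glyceraldehyde-3-phosphate), then 20 min with substrate and AmpLite Red detection. Fluorescence read at 525/598 nm; tests interference with the coupling assay, not aldolase inhibition.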
Active calls of the source: *; u = inconclusive; x = not tested or not shown; [ ] = dose if it differs, or a comment. Unless noted, the call rests on the fitted dose curve; in most records, active means well fitted curve in the direction sought with a large enough effect; inconclusive means small, poorly fitted or top-dose-only effect, or another doubt; inactive means no such curve, though single readings can be large; an effect the other way counts as inactive or inconclusive. Unless noted, on the % scale 0 is the no-effect control and ±100 the full control effect.

SMILES | Tau fluor counter | Tau fibril ThT | G9a inh | Tau FP inhib | Sfp inh | Coupling enz
COc1ccc(-c2nc3cnc(Nc4cccc(OC)c4)nc3n(C[C@H]3CCCO3)c2=O)cc1 | x | x | -0.3%[0.501 µM] | x | -13.6% | -5.4
O=C1NC(=O)/C(=C/c2ccccc2OCc2ccccc2)S1 | -3.6% | -4.8% | 39.8µM* | 4.4% | -20.1% | 11.4
CC(C)(C)c1nc(-c2ccccc2)nc2c1OCCC2 | x | x | -3.5%[2.33 µM] | x | x | x
O=C(COc1ccc(Cl)cc1Cl)OCC(=O)N1CCCc2ccccc21 | -16.4% | u | 27.4% | 13.2% | 4.1% | -1.8
Cc1cccc(NC(=O)Cn2c(=O)n(CC3CCC(C(=O)NCCc4ccccc4)CC3)c(=O)c3ccccc32)c1C (stereo unspecified) | -3.3% | -4.9% | -3.9%[59 µM] | 1.3% | x | x
Cc1ccc(OCC(=O)Nc2ccccc2C(=O)OCc2cc(=O)n3c(C)csc3n2)cc1 | -13.9% | -12.3% | 3.9%[12.7 µM] | -1.0% | x | x
CCSC1=C(C#N)C(c2ccc(OC)c(OC)c2)CC(=O)N1 (stereo unspecified) | -6.1% | -9.6% | -26.1%[12.7 µM] | -1.2% | 16.4% | 2.5
S=c1[nH]nc(COc2ccccc2)n1/N=C/C=C/c1ccco1 | u | u | x | u | 56.2µM* | -1.4
CCC(CC)C(=O)Nc1c(C(=O)N2CCN(c3ccccc3)CC2)oc2ccccc12 | 4.3% | -8.8% | -21.2%[59 µM] | 9.9% | 4.2% | x
O=C(CP(=O)(c1ccccc1)c1ccccc1)N/N=C/c1cc(Br)cc(Br)c1O | -26.4% | u | 29.0%[59 µM] | 7.5% | 12.2% | 2.0
O=C(NC(=S)Nc1ccccc1)c1csnn1 | -12.0% | 10µM* | 15.3%[59 µM] | u | 50.1µM* | 0.6
COc1ccc(-c2nc(CSCC(=O)N3CCN(c4cccc(C)c4)C(C)C3)c(C)o2)cc1OC (stereo unspecified) | 6.5% | 8.3% | 44.7µM* | 18.4% | -28.2% | -8.9
Cn1nnc(NC(=S)NC(=O)/C=C/c2ccco2)n1 | -19.4% | x | 10µM* | -10.5% | u | 2.0
Cc1ccc(C(C2C(=O)CC(C)(C)CC2=O)C2C(=O)CC(C)(C)CC2=O)s1 | 1.3% | -9.1% | 44.7µM* | -14.0% | 50.1µM* | -0.2
CCC(C)n1ncn(-c2ccc(N3CCN(c4ccc(OCC5COC(Cn6cncn6)(c6ccc(Cl)cc6Cl)O5)cc4)CC3)cc2)c1=O (stereo unspecified) | u | 1.41µM* | u | -6.6% | 3.1% | -0.8
O=C(CN1C(=O)c2ccccc2C1=O)Nc1nnc(C2CCCO2)s1 (stereo unspecified) | -13.3% | -9.5% | 44.7µM* | -1.5% | -12.9% | -0.9
C[N+]1=C(/C=C/Nc2ccccc2Cl)C(C)(C)c2ccccc21 | u | 28.2µM* | 7.94µM* | u | -15.4% | -0.4
CN(C)c1ccc(NC(=O)Nc2ccc3c(c2)nnn3C)cc1 | x | x | 8.5%[0.501 µM] | x | 14.8% | -4.0
Cc1ccc(-c2c(C#N)c(N)nc3c2CCCCCC3)o1 | 7.7% | 6.3% | -36.6%[59 µM] | 5.0% | 2.5% | 0.6
COC(=O)c1cnc(N2CCN(c3ccccc3F)CC2)c2ccccc12 | -29.5% | u | 78.4%[59 µM] | -4.2% | x | x
O=C(/C(C=Nc1ccc(Br)cc1)=C(/O)c1ccco1)C(F)(F)F | -15.3% | u | 44.7µM* | 3.6% | 6.3% | 2.1
Cc1cc(Nc2cccc(Cl)c2)nc2ccc(NC(=O)c3cccnc3)cc12 | 7.94µM*[quencher] | u | -25.9%[59 µM] | -12.1% | x | x
Clc1ccc(N=c2ssnc2Cl)nc1 | -9.5% | -7.5% | -2.8% | -7.3% | 20.7% | 0.9
CCCCOC(=O)c1ccc(NC(=O)c2ccc3c(c2)CCN3S(C)(=O)=O)cc1 | u | -4.3% | -3.4%[59 µM] | u | x | x
COc1ccc(CC(=O)N2CCN(C(=O)c3ccco3)CC2)cc1 | -5.7% | -11.8% | u | -11.2% | -23.9% | 0.3
